# The supplement of paper PMC6089552
# The whole screen tested about 3,200 compounds, of which about 300 (9.4%) showed activity. The entries come from a sample that favours actives as a whole. Values without a mark were called inactive.
# System: A673/TR/shEF
# Assay: cell viability (LOESS-normalised, relative to median of negative controls) (log2 ratio); higher = more viable cells (less compound effect), active = hit call of the paper (over 3 MAD below the median)
# Conditions: treatment time: 72 h
# Method in brief: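 For three days, A673/TR/shEF Ewing sarcoma cells in 384-well plates (1,500 per well) were treated with library compounds at two or more concentrations or with DMSO controls, after doxycycline had been added or withheld 24 h beforehand to induce EWS-FLI1 shRNA knockdown. Viability was read by CellTiter-Glo luminescence on an Envision reader. The data were LOESS-corrected per plate, divided by the median of negative controls and log2-transformed.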
# [1] = 0.25 µM, library screen: screen1, EWS-FLI1 expression: high (no doxycycline)
# [2] = 0.25 µM, library screen: screen1, EWS-FLI1 expression: low (doxycycline-induced shRNA knockdown)
# [3] = 0.25 µM, library screen: screen2, EWS-FLI1 expression: high (no doxycycline)
# [4] = 0.25 µM, library screen: screen2, EWS-FLI1 expression: low (doxycycline-induced shRNA knockdown)
# [5] = 2.5 µM, library screen: screen1, EWS-FLI1 expression: high (no doxycycline)
# [6] = 2.5 µM, library screen: screen1, EWS-FLI1 expression: low (doxycycline-induced shRNA knockdown)
# [7] = 2.5 µM, library screen: screen2, EWS-FLI1 expression: high (no doxycycline)
# [8] = 2.5 µM, library screen: screen2, EWS-FLI1 expression: low (doxycycline-induced shRNA knockdown)
structure (smiles),measurement,setting,value
CN(C)CCCN1c2ccccc2Sc2ccccc21,cell viability (log2),[1],0.0889
same,cell viability (log2),[2],0.0795
same,cell viability (log2),[3],0.0137
same,cell viability (log2),[4],-0.394
same,cell viability (log2),[5],0.107
same,cell viability (log2),[6],0.224
same,cell viability (log2),[7],-1.62 (active)
same,cell viability (log2),[8],-0.801 (active)
CN(C)CCCN1c2ccccc2Sc2ccc(Cl)cc21,cell viability (log2),"0.103 µM, library screen: screen3, EWS-FLI1 expression: high (no doxycycline)",0.0728
same,cell viability (log2),"0.103 µM, library screen: screen3, EWS-FLI1 expression: low (doxycycline-induced shRNA knockdown)",0.128
same,cell viability (log2),[1],0.1
same,cell viability (log2),[2],0.155
same,cell viability (log2),[3],0.141
same,cell viability (log2),[4],0.1
same,cell viability (log2),"0.308 µM, library screen: screen3, EWS-FLI1 expression: high (no doxycycline)",0.122
same,cell viability (log2),"0.308 µM, library screen: screen3, EWS-FLI1 expression: low (doxycycline-induced shRNA knockdown)",0.0127
same,cell viability (log2),"0.926 µM, library screen: screen3, EWS-FLI1 expression: high (no doxycycline)",0.0627
same,cell viability (log2),"0.926 µM, library screen: screen3, EWS-FLI1 expression: low (doxycycline-induced shRNA knockdown)",0.015
same,cell viability (log2),[5],0.206
same,cell viability (log2),[6],0.191
same,cell viability (log2),[7],0.129
same,cell viability (log2),[8],0.0664
same,cell viability (log2),"2.8 µM, library screen: screen3, EWS-FLI1 expression: high (no doxycycline)",-0.0176
same,cell viability (log2),"2.8 µM, library screen: screen3, EWS-FLI1 expression: low (doxycycline-induced shRNA knockdown)",0.0383
same,cell viability (log2),"8.3 µM, library screen: screen3, EWS-FLI1 expression: high (no doxycycline)",0.101
same,cell viability (log2),"8.3 µM, library screen: screen3, EWS-FLI1 expression: low (doxycycline-induced shRNA knockdown)",0.0471
same,cell viability (log2),"25 µM, library screen: screen3, EWS-FLI1 expression: high (no doxycycline)",-0.0174
same,cell viability (log2),"25 µM, library screen: screen3, EWS-FLI1 expression: low (doxycycline-induced shRNA knockdown)",0.0242
CN(C)CCCN1c2ccccc2Sc2ccc(C(F)(F)F)cc21,cell viability (log2),[1],0.067
same,cell viability (log2),[2],0.0785
same,cell viability (log2),[3],0.0818
same,cell viability (log2),[4],0.0662
same,cell viability (log2),[5],0.0754
same,cell viability (log2),[6],0.158
same,cell viability (log2),[7],0.181
same,cell viability (log2),[8],0.0843
CC(=O)Oc1cc(-c2coc3cc(OC(C)=O)c(OC(C)=O)c(OC(C)=O)c3c2=O)cc(OC(C)=O)c1OC(C)=O,cell viability (log2),[1],0.0397
same,cell viability (log2),[2],-0.0292
same,cell viability (log2),[5],0.0912
same,cell viability (log2),[6],-0.0545
CC1(C)C=Cc2c(c3c(c4c(=O)c(-c5ccc(O)cc5)coc24)OC(C)(C)CC3)O1,cell viability (log2),[1],0.057
same,cell viability (log2),[2],0.068
same,cell viability (log2),[5],0.105
same,cell viability (log2),[6],0.116
NC1(C(=O)O)CCc2cc(C(=O)O)ccc21 (stereo not given),cell viability (log2),[3],-0.364 (active)
same,cell viability (log2),[4],0.0469
same,cell viability (log2),[7],0.0221
same,cell viability (log2),[8],0.107
O=C(O)c1ccc2c(c1)OCO2,cell viability (log2),[1],0.146
same,cell viability (log2),[2],0.102
same,cell viability (log2),[5],0.137
same,cell viability (log2),[6],0.0963
C/C(=C\c1ccc(C(=O)O)cc1)c1ccc2c(c1)C(C)(C)CCC2(C)C,cell viability (log2),[3],0.00709
same,cell viability (log2),[4],0.0496
same,cell viability (log2),[7],0.0275
same,cell viability (log2),[8],0.0889
C=C(C)Cn1c(COc2ccc(Cl)cc2Cl)n[nH]c1=S,cell viability (log2),[1],0.0645
same,cell viability (log2),[2],-0.015
same,cell viability (log2),[5],0.0851
same,cell viability (log2),[6],-0.014
CC(C)CC(NP(=O)(O)O[C@@H]1O[C@@H](C)[C@H](O)[C@@H](O)[C@H]1O)C(=O)NC(Cc1c[nH]c2ccccc12)C(=O)O (stereo not given in full),cell viability (log2),[3],0.0833
same,cell viability (log2),[4],0.00183
same,cell viability (log2),[7],0.149
same,cell viability (log2),[8],-0.00437
COc1cc(CN2CCN(Cc3ccccc3F)CC2)cc(OC)c1OC,cell viability (log2),[1],0.0928
same,cell viability (log2),[2],0.0533
same,cell viability (log2),[5],0.0786
same,cell viability (log2),[6],0.127
OC[C@H]1N[C@H](CO)[C@@H](O)[C@@H]1O,cell viability (log2),[3],0.176
same,cell viability (log2),[4],0.0684
same,cell viability (log2),[7],0.108
same,cell viability (log2),[8],0.0354
Cc1ccc(C(C)C)c(O)c1C(=O)O,cell viability (log2),[1],0.112
same,cell viability (log2),[2],0.00973
same,cell viability (log2),[5],0.164
same,cell viability (log2),[6],0.0715
CC(C)C[C@@H]1NC(=O)[C@H](CCCN)NC(=O)[C@H](C(C)C)NC(=O)[C@@H]2CCCN2C(=O)[C@@H](Cc2ccccc2)NC(=O)[C@H](CC(C)C)NC(=O)[C@H](CCCN)NC(=O)[C@H](C(C)C)NC(=O)[C@@H]2CCCN2C(=O)[C@@H](Cc2ccccc2)NC1=O,cell viability (log2),[1],-1.96 (active)
same,cell viability (log2),[2],-0.176 (active)
same,cell viability (log2),[5],-3.79 (active)
same,cell viability (log2),[6],-0.0354
CCC(C)C(N)C1=NC(C(=O)N[C@@H](CC(C)C)C(=O)N[C@H](CCC(=O)O)C(=O)N[C@H](C(=O)N[C@H]2CCCCNC(=O)[C@H](CC(N)=O)NC(=O)[C@@H](CC(=O)O)NC(=O)[C@H](Cc3cnc[nH]3)NC(=O)[C@@H](Cc3ccccc3)NC(=O)[C@H]([C@@H](C)CC)NC(=O)[C@@H](CCCN)NC2=O)[C@@H](C)CC)CS1 (stereo not given in full),cell viability (log2),[1],0.0992
same,cell viability (log2),[2],-0.0505
same,cell viability (log2),[5],0.131
same,cell viability (log2),[6],0.0875
CC(C)C[C@@H]1NC(=O)[C@H](CCCN)NC(=O)[C@H](C(C)C)NC(=O)[C@H](Cc2ccc(O)cc2)N[C@@H](CCC(=O)O)C(=O)N[C@@H](CC(N)=O)C(=O)[C@@H](Cc2ccccc2)NC(=O)[C@H](Cc2ccccc2)NC(=O)[C@@H]2CCCN2C(=O)[C@@H](Cc2ccccc2)NC1=O,cell viability (log2),[1],-0.767 (active)
same,cell viability (log2),[2],-0.0111
same,cell viability (log2),[5],-2.84 (active)
same,cell viability (log2),[6],-2.45 (active)
CC(C)[C@@H]1NC(=O)[C@H](CCCCN)NC(=O)[C@@H](Cc2c[nH]c3ccccc23)NC(=O)[C@H](Cc2ccc(O)cc2)NC(=O)[C@H](C)N(C)C(=O)[C@H](Cc2ccccc2)NC1=O,cell viability (log2),[3],0.191
same,cell viability (log2),[4],0.085
same,cell viability (log2),[7],0.149
same,cell viability (log2),[8],0.111
CC1=CCCC(=O)C2CC(C)(C)C2CC1 (stereo not given),cell viability (log2),[1],0.0664
same,cell viability (log2),[2],0.0572
same,cell viability (log2),[5],0.102
same,cell viability (log2),[6],0.0635
CC(=O)O[C@H]1C[C@@]2(C)[C@H](c3ccoc3)OC(=O)[C@H]3O[C@]32[C@@]2(C)C1[C@]1(C)C(C[C@H]2OC(C)=O)C(C)(C)[C@H](OC(C)=O)C[C@@H]1OC(C)=O (stereo not given in full),cell viability (log2),[1],-0.00983
same,cell viability (log2),[2],0.0592
same,cell viability (log2),[5],0.0456
same,cell viability (log2),[6],0.0721
